Consider 96 compounds from PubChem BioAssay AID449762 (Southern Research Specialized Biocontainment Screening …, 2010).

Screen size: about 330,000 compounds; about 1,900 (0.58%) were called active. Another 4% or so got no clear call; they are omitted. Not all results are given here. Measured potencies and affinities stand elsewhere. A number with no mark means an inactive call. No stated cut-off is given here; in the data, inconclusive means inhibition above about 70% without an active follow-up result; inactive means below that.

For orientation: inhibition means the drop in the measured response relative to a control, in per cent.

A short description of this experiment: M. tuberculosis growth inhibition, HTS (AID 449762).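 Further: bacterial growth assessed after seven days of incubation.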 The note with it: M. tuberculosis H37Rv growth inhibition, 7H9 media; at 25 µM; stronger effect = higher value.
With `Cc1ccc(C(=O)N/N=c2\sc3ccccc3n2C)cc1`, the inhibition is 10.5%. To `COc1cccc(C(=O)N/N=c2\sc3ccccc3n2C)c1` belongs 29.6%. The same measure for `Cc1ccc(S(=O)(=O)N2CCOCC2)cc1C(=O)NC(=S)N1CC(C)OC(C)C1` (stereo unspecified): -0.86%.

On to `O=C(N/N=C\c1ccc(Cl)s1)c1cccs1`, for which the inhibition is 63.3%. The same measure for `Cc1ccc(/C=N/NC(=O)c2cccs2)s1`: 43%. The same measure for `CC1(C)CC(=O)C=C(c2cccc(Br)c2)C1`: -4.12%. To `COc1cc(-c2nnc(SCC(=O)Nc3ccc(C(=O)O)cc3)o2)cc(OC)c1OC` belongs -0.72%; to `COc1cc(NC(=O)C2CCN(S(=O)(=O)c3ccc(N4CCCC4=O)cc3)CC2)cc(OC)c1`, 8.33%; to `C=CCNC(=O)N1CCC(c2nc3ccccc3s2)CC1`, -8.35%.

Turning to `Oc1cccc(/C=N/NC(=S)NCCN2CCOCC2)c1O`, the inhibition was -1.62%. For `S=C(NCCN1CCOCC1)N/N=C/c1ccccc1`, the inhibition was -4.03%. The same measure for `CCCn1c(SCC(=O)Nc2ccc(S(=O)(=O)N(C)C)cc2)n[nH]c1=O`: -9.52%; for `CCn1c(SCC(=O)Nc2ccc3c(c2)OCO3)nnc1C(C)C`: -4.67%. The same measure for `COc1ccc(C2CC(c3ccccc3)=NN2C(=O)COC(=O)c2ccc(S(C)(=O)=O)cc2)cc1` (stereo unspecified): 1.53%. On to `COc1ccc(C2=NN(C(=O)COC(=O)c3ccc(NC(=O)CC#N)cc3)C(c3ccco3)C2)cc1` (stereo unspecified), for which the inhibition was -7.88%. As for `Cc1cccc(-n2c(-c3csc4ccccc34)n[nH]c2=S)c1`, the inhibition was 2.9%. To `Cc1nonc1NC(=O)CSc1ccccn1` belongs 2.01%. The same measure for `CC(=O)Nc1nonc1NC(=O)CSc1ccccn1`: -2.12%; for `CN1C(=O)c2ccccc2N(C)C1c1cccc(O)c1` (stereo unspecified): 0.25%; for `O=C(CN1C(=O)c2cccc3cccc1c23)NCc1ccccn1`: -1.94%.

As to `COc1ccc(S(=O)(=O)Nc2cccc(S(=O)(=O)N3CCCC3)c2)cc1OC`, the inhibition is -4.75%.

On to `CCOC(=O)CCCNC(=O)COC(=O)c1cc(C)cc(C)c1`, for which the inhibition was -0.59%. The same measure for `CCOC(=O)CCCNC(=O)COC(=O)c1ccc(O)cc1`: -6.12%; for `COc1cc(NS(=O)(=O)c2c(C)[nH]c(C)c2C(=O)N2CCCCC2)cc(OC)c1OC`: 7.96%; for `COc1ccccc1C(=O)N/C(N)=N/c1nc2ccccc2o1`: 0.95%. The same measure for `O=C(NC(=Nc1nc2ccccc2o1)NC(=O)c1ccccc1)c1ccccc1`: 3.54%; for `CCC(=O)N(Cc1ccco1)Cc1cc2cc3c(cc2[nH]c1=O)OCO3`: 3.54%. The same measure for `S=C(NCCc1ccccc1)N1CCN(C23CC4CC(CC(C4)C2)C3)CC1`: 7.41%; for `CCN1CCN(C2CCCCC2NS(=O)(=O)c2ccccc2)CC1` (stereo unspecified): -5.99%; for `Cc1c(C(=O)Nc2nc3ccccc3[nH]2)oc2ccc(Br)cc12`: 64.1%.

With `COc1ccc2oc(C(=O)Nc3nc4ccccc4[nH]3)c(C)c2c1`, the inhibition was 25.6%. For `CCC(C)(C)NC(=O)Cn1c(-c2ccc(C)cc2)noc1=O`, the inhibition is -4.07%. The same measure for `Cc1ccc(C(=O)Cn2c(-c3ccccc3)noc2=O)cc1`: 2.22%; for `Cn1ccc(-c2ccccc2)c(C#N)c1=O`: -0.87%; for `Cc1ccc2nc(SCC(=O)NCC3CCCO3)c(C#N)cc2c1` (stereo unspecified): 9.97%. As to `Clc1ccccc1OCCCCn1ccnc1`, the inhibition was -6.48%. For `Cc1ccccc1OCCCCCn1ccnc1`, the inhibition is -16.2%. With `COc1ccccc1NC(=O)C(C)OC(=O)/C(=C/c1ccccc1)NC(C)=O` (stereo unspecified), the inhibition is 5.35%.

`O=C(Nc1ccc2c(c1)OCO2)c1ccc(Br)s1`: the inhibition is 65%. The same measure for `O=C(Nc1ccc2c(c1)OCO2)c1cccs1`: -1.92%; for `O=c1[nH]nc(-c2ccc(F)cc2)cc1Cc1ccccn1`: 1.36%; for `CCC(C)(C)NC(=O)C(c1ccc(OC)cc1)N(C(=O)CCC(=O)Nc1cc(C)on1)c1ccccc1OC` (stereo unspecified): -10.6%. The same measure for `O=[N+]([O-])c1ccccc1/C=C/CN1CCCCC1`: -9.58%; for `O=C(Nc1ccn(Cc2c(F)c(F)cc(F)c2F)n1)c1ccc(COc2ccccc2Cl)cc1`: 0.39%.

Consider `O=C(Nc1ccn(Cc2c(F)c(F)c(F)c(F)c2F)n1)c1ccc(COc2ccccc2Cl)cc1`, for which the inhibition is -14%. The same measure for `CCCOC(=O)C1NC(=O)N2C(C(=O)OCCC)C(C)(C)S[C@H]12` (stereo partly specified): -1.23%; for `c1ccc(-c2ccc(SCc3cccnc3)nn2)nc1`: -8.38%. To `c1ccc(CSc2ccc(-c3ccccn3)nn2)nc1` belongs 7.58%; to `CC(=O)c1ccc(NC(=O)C(C)Sc2nnc3ccccn23)cc1` (stereo unspecified), -6.02%. To `C=CCn1c(O)c(N=Nc2ccccc2C)c2ccccc21` belongs 53.8%; to `C=CCn1c(O)c(N=Nc2ccccc2)c2ccccc21`, 19.4%; to `O=C(Nc1ccc(C(=O)N2CCCC2)cc1)Nc1ccc(Cl)cc1Cl`, -2.35%. For the compound `CC(C)c1nc(NCCO)c2nnn(Cc3ccccc3)c2n1`, the inhibition is -8.58%. To `COc1ccc(-n2nc(C(=O)NCC(=O)Nc3cc(C)ccc3OC)c3ccccc3c2=O)c(OC)c1` belongs 12.5%; to `c1ccc(Cn2c[n+](Cc3ccccc3)c3ccccc32)cc1`, 2.04%.

As to `Cc1ccc(OCC(O)CN2CCN(c3ccc(C)cc3)CC2)cc1` (stereo unspecified), the inhibition is 10.5%. In the case of `CO/N=C/CC(=O)Nc1ccc(F)cc1F`, the inhibition was -4.1%. To `O=C(CCNC(=O)c1ccc([N+](=O)[O-])cc1)Nc1ccc(F)cc1F` belongs 17.9%; to `O=C(COC(=O)c1ccc(F)cc1F)NCc1ccc2c(c1)OCO2`, 2.2%; to `C=CCOc1ccc(C2=NOC(C(=O)Nc3ccc4c(c3)OCCO4)C2)cc1OC` (stereo unspecified), 4.17%. As to `O=C(Nc1ccc2c(c1)OCCO2)C1CC(c2ccc(F)cc2)=NO1` (stereo unspecified), the inhibition is -3.61%. For the compound `COc1cccc(-c2nnc3sc(C4CCCCC4)nn23)c1`, the inhibition was 66.4%. To `COc1ccccc1-c1nnc2sc(C3CCCCC3)nn12` belongs -3.09%; to `CC(CN1CCCC1)OC(=O)c1ccc(Cl)cc1Cl` (stereo unspecified), 4.38%. To `CC(=O)c1ccc(N2CCN(C(=S)NCCCN(C)C)CC2)cc1` belongs 3.66%. Turning to `CCCCNC(=S)N1CCN(c2ccc(C(C)=O)cc2)CC1`, the inhibition is 7.05%. To `COc1ccc(-c2sc(Nc3ccccc3)n[n+]2-c2ccc(F)cc2)c(C)c1C` belongs 1.59%; to `CC(C)c1ccccc1NC(=O)CC1(CC(=O)O)CCCC1`, -1.9%; to `Cc1ccc(N2C(=O)[C@@H]3Cc4ccccc4CN3C2=O)cc1`, 1.44%. The same measure for `O=[N+]([O-])c1c(C(Cl)Cl)nn(-c2ccccc2)c1N1CCOCC1`: 5.81%; for `O=[N+]([O-])c1c(C(Cl)Cl)nn(-c2ccccc2)c1N1CCCC1`: -9.83%. As to `Cc1cc(C)n(-c2ccc(C(=O)NCc3cccs3)cc2)n1`, the inhibition was -8.74%.

As for `COc1ccc(-c2cc(N)n(S(=O)(=O)c3ccc(C)cc3)n2)c(OC)c1`, the inhibition is -6.16%. As to `Cc1ccc(-n2c(C)cc(/C=C3\SC(=O)NC3=O)c2C)cc1`, the inhibition was 7.2%. To `Cc1cc(/C=C2\SC(=O)N(C)C2=O)c(C)n1-c1ccc(S(N)(=O)=O)cc1` belongs -2.91%; to `Nc1ccc(-c2cc(-c3ccc(N)cc3)nc(-c3ccccc3)n2)cc1`, -2.43%; to `COc1ccccc1N1CCN(C(c2cccs2)C(C)NC(=O)C(=O)N2CCCCC2)CC1` (stereo unspecified), 3.15%. The same measure for `Cc1cc(C(=O)Nc2c(C)nn(Cc3ccccc3Cl)c2C)no1`: -4.86%; for `Cc1ccc(S(=O)(=O)Oc2cccc(/C=N/Nc3ccc(C(=O)O)cc3)c2)cc1`: 20.9%.

For `CC(C)(C)c1ccc(Cn2nnc3c(=O)[nH]c(C4CCCN(C(=O)c5cccs5)C4)nc32)cc1` (stereo unspecified), the inhibition is 11.9%. The same measure for `O=C(Cc1cccs1)N1CCCC(c2nc3c(nnn3Cc3ccc(F)cc3)c(=O)[nH]2)C1` (stereo unspecified): -5.77%. The same measure for `COc1c(/C=N/NC(N)=S)c(C)nn1-c1ccccc1`: 65.5%. The same measure for `CCC1CN(C(=O)N2CCC(C(=O)NCCc3ccccc3OC)CC2)c2ccccc2O1` (stereo unspecified): 2.39%. With `CCCc1cc2c(cc1NC(=O)c1ccco1)OCO2`, the inhibition is 0.1%. The same measure for `CCCc1cc2c(cc1NC(=O)c1ccccc1F)OCO2`: 42%.

In the case of `CCCCNC(=S)N(C)/N=C/c1ccc(OCC(=O)Nc2ccc(OC)cc2)c(OC)c1`, the inhibition is 5.57%. To `O=C(NNC(=O)c1cccc(-n2cnnn2)c1)c1ccccc1` belongs 4.62%; to `COc1ccc(CCN2CCCC(CN(C)Cc3cc(OC)c(OC)c(OC)c3)C2)cc1` (stereo unspecified), 2.86%; to `CCCCCCCCNC(=O)/C(C#N)=C/c1ccccc1[N+](=O)[O-]`, 9.84%.

For `O=[N+]([O-])c1ccc(N=Cc2ccc(Br)c([N+](=O)[O-])c2)cc1`, the inhibition was -2.74%.

Take `C(=Nc1ccc(Nc2ccccc2)cc1)c1ccc2ccccc2c1`: the inhibition is 1.29%.

For the compound `Cc1ccc(NC(=O)CCSc2ccccn2)cc1`, the inhibition is -4.42%. The same measure for `Cc1cccc(N2CCN(C(=O)C3CCN(S(=O)(=O)c4cccc5cccnc45)CC3)CC2C)c1` (stereo unspecified): -1.75%; for `Cc1cc(C)c(NC(=O)COC(=O)Cn2nc(-c3ccccc3)oc2=O)c(C)c1`: 3.1%; for `C=C1C(=O)O[C@@H]2C[C@@H](C)[C@H]3C=CC(=O)[C@]3(O)C[C@@H]12`: 7.75%. The same measure for `C[C@@H]1C[C@H]2OC(=O)C3(CO3)[C@H]2[C@H](O)[C@]2(C)C(=O)C3OC3[C@@H]12` (stereo partly specified): -4.69%.
